Assay outcomes (PubChem)
Only a selection was taken, and hits are over-represented in it overall.
NS1 inh – inhibitors of influenza NS1 protein function. Potency, µM (series often up to 46.1 µM). actives 0.4% (n = 270,000); calls by dose curve; note: actives are rising curves; nearly all actives have a fitted effect of over 50% in size
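OD600 was taken as the measure of yeast growth restored by compound in an NS1-expressing S. cerevisiae strain. Cells had been washed out of glucose medium and diluted 1:100 into galactose -URA medium, pH 6.0.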
SARS PLP yeast – SARS-CoV PLP inhibition in yeast; S. cerevisiae expressing SARS-CoV PLpro, growth rescue; Potency, µM (top dose mostly 32.9 µM), usual class: activators; AID 485353; actives 0.19% (n = 330,000); calls by dose curve; note: nearly all actives have a fitted effect of over 55% in size
TbPYK inhibitor – T. brucei pyruvate kinase inhibition; TbPYK enzyme, Kinase-Glo Plus ATP luminescence, 45 min; actives 0.12% (n = 410,000); Q57TT1; Potency, µM (top dose mostly 76.8 µM), actives largely listed as inhibitors; note: nearly all actives have a fitted effect of over 50% in size
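Glycolytic pyruvate kinase of T. brucei was incubated with substrate, test compound and 130 uM ADP for 45 minutes at room temperature. Luminescent Kinase-Glo Plus signal was measured after 10 minutes.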
Shiga toxin inh – Shiga toxin inhibition; inhibition, % at 38.7 µM; Vero cells, Shiga toxin protein synthesis inhibition reporter; actives 9.2% (n = 290,000); in the data active = inhibition mostly above about 28%, no sharp cut-off; inactive = mostly below about 43%
LmPK inhibitor – blocks Leishmania mexicana pyruvate kinase activity; Q27686; actives 0.37% (n = 290,000); Potency, µM (highest dose often 57.5 µM), usual class: inhibitors; purified LmPK, Kinase-Glo ATP luminescence, 1 h
Target sequence (Q27686 whole entry, looked up): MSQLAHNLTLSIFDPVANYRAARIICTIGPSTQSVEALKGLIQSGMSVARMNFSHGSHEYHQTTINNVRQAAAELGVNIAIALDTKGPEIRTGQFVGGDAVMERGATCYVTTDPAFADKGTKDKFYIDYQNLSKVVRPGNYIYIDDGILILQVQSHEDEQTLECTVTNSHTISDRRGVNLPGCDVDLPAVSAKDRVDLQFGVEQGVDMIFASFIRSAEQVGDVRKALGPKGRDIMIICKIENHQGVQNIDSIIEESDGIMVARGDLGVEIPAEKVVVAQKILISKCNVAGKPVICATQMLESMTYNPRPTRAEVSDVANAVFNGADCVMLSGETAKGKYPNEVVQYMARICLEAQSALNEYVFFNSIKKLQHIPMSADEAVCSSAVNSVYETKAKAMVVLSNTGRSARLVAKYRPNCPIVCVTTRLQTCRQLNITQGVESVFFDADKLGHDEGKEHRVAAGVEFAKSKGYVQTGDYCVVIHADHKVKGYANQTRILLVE
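In 50 mM imidazole pH 7.2 with 7 mM MgCl2, LmPK (0.1 nM) turned over PEP (0.5 mM) and ADP (0.1 mM) for 1 h at room temperature. Luciferase read-out of ATP.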
CHX counter – counter-screen for Shiga toxin inhibitors: cycloheximide protein synthesis inhibition. max response, %. AID 2314. actives 12% (n = 300,000). cell reporter, cycloheximide protein synthesis inhibition counterscreen; in the data active = max response mostly above about 13%, no sharp cut-off; inactive = mostly below about 14%; note: read at 38.3 µM for the half of the compounds with a filed dose
Numbers stand for hits; – = inactive; ? = inconclusive; · = no result given; [ ] = dose if it differs, or a comment. Unless noted, calls come from the whole dose curve; as a rule, active = well fitted curve in the direction sought with a large enough effect; inconclusive = small, poorly fitted or top-dose-only effect, or another doubt; inactive = no such curve, though single readings can be large; an effect the other way counts as inactive or inconclusive.

SMILES | NS1 inh | SARS PLP yeast | TbPYK inhibitor | Shiga toxin inh | LmPK inhibitor | CHX counter
COc1ccc(-n2cc(C(=O)OCc3ccc(F)c(F)c3)c3ccccc3c2=O)cc1 | · | · | – | · | · | ·
O=C(CCCOc1ccc(Cl)cc1)N1CCCCC1 | – | – | – | 85.5 | – | 40.3
CCN1C(=O)[C@@H]2[C@@H](c3ccc(-c4ccc5c(c4)OCO5)c(OC)c3)N3CCC[C@@]3(C(=O)OC)[C@@H]2C1=O | · | – | – | · | · | ·
CCOc1ccc(NC(=S)Nc2cc(-c3ccccc3)[nH]n2)cc1 | – | – | – | – | – | –
COc1ccc(C2Nc3ccccc3C(=O)N2c2ccccc2)cc1CN1CCOCC1 (centres undefined) | – | – | – | – | – | –
O=C(Nc1ccc(Cl)cc1)c1csc([C@@H]2O[C@H](CO)[C@@H](O)[C@H]2O)n1 | · | · | – | · | · | ·
Cc1c(CBr)[n+](=O)c2c(n1[O-])C(Br)CCC2Br (centres undefined) | – | – | ? | – | – | 14
COc1ccc(NC(=O)C2CCCN(c3nccc(C)n3)C2)cc1 (centres undefined) | · | – | – | – | – | –
COc1ccc(NC(=O)N(Cc2cc3cc(C)ccc3[nH]c2=O)CC2CCCO2)cc1 (centres undefined) | ? | – | – | – | – | –
O=C(NCC1CCCO1)c1ccc(COCC(F)(F)C(F)F)cc1 (centres undefined) | – | – | – | – | – | 19
CC(C)CCn1nnnc1C(C(C)C)N1CCC(C(N)=O)CC1 (centres undefined) | – | – | – | – | – | –
C=CCn1c(COc2ccccc2F)nnc1SCC(=O)NC(=O)NCc1ccco1 | – | – | – | – | – | –
COc1ccc(NC(=S)Nc2cccc(Cl)c2Cl)cc1OC | · | – | – | – | – | –
COc1ccc(C)cc1NC(=O)C1COc2ccccc2O1 (centres undefined) | · | – | – | 103.4 | – | 37.6
O=C(O)CCCCCN1C(=O)C(O)=C(C(=O)/C=C/c2ccccc2)C1c1ccccc1[N+](=O)[O-] (centres undefined) | – | – | – | – | – | 14
CC(=O)Nc1ccc(NC(=O)CCn2nnc3ccccc32)cc1 | – | – | – | – | – | –
COc1cc(/C=N/Nc2ccc(Cl)c(C(=O)O)c2)ccc1OC(=O)c1ccccc1F | – | – | – | 69.9 | – | 29.5
O=C(COc1ccc(Cl)cc1)N1CCCCCCC1 | – | – | – | – | – | –
COC(=O)c1ccc(NC(=S)NC2CCCCC2)cc1 | – | – | – | 41 | – | –
COc1ccc(CNC(=O)Cc2cccs2)cc1OC | – | – | – | – | – | 28.2
Cc1ccccc1C(=O)Oc1ccc(-c2csnn2)cc1 | – | – | – | – | – | 22
COc1cccc(C(=O)NC(=S)Nc2ccccc2N2CCCC2)c1 | – | – | ? | – | – | 17.3
CCOc1ccc(C(=O)CSc2nnc(C3CC3)n2C)cc1 | – | – | – | 37.3 | – | 14.0
Cc1noc(C)c1S(=O)(=O)N(CC(=O)Nc1ccc(C(F)(F)F)cc1)c1ccc(C(C)C)cc1 | · | · | – | · | · | ·
CN(C)c1cccc(C(=O)NCc2ccc3c(c2)OCO3)c1 | – | – | – | 57 | – | 33
SMILES | NS1 inh | SARS PLP yeast | TbPYK inhibitor | Shiga toxin inh | LmPK inhibitor | CHX counter
Cc1cc(C(=O)CSc2ccccc2)cc(C)c1O | – | – | – | 71 | – | 61
COc1ccc(CCn2c(=O)c3ccccc3n(CC(=O)Nc3cccc(C)c3)c2=O)cc1OC | · | · | – | · | · | ·
CC(=O)c1ccc(S(=O)(=O)N(Cc2cc3cc4c(cc3[nH]c2=O)OCCO4)CC2CCCO2)cc1 (centres undefined) | – | – | – | 92.7 | – | 37.3
CC(=O)c1cn(CCCOc2ccccc2)c2ccccc12 | – | – | – | – | – | 21
FC(F)(F)c1cnc(-c2cnc(-c3ccccn3)nc2)c(Cl)c1 | · | – | – | 52 | – | –
CCOc1ccc(NC(=O)CN2CCN(CC(=O)Nc3ccc(N(C)C)cc3)CC2)cc1 | – | – | – | 81.1 | – | 25.1
CN(C)/C=N/c1ncc(C(=O)OC(C)(C)C)s1 | · | – | – | 69 | – | 30
COc1ccc(NC2=Nc3ccccc3CC2)cc1 | – | – | – | – | – | 23
C=CCOc1ccc(CNc2nccs2)cc1OCC | – | – | – | – | – | –
O=C(OCc1csc(-c2ccccc2)n1)c1ccc(O)cc1 | – | – | – | 116 | – | 37
CCCCN(C(=O)c1c(-c2ccccc2)noc1C)c1c(N)n(CCC)c(=O)[nH]c1=O | · | – | – | · | · | ·
CCc1cc2c(=O)c(-c3nc4ccccc4[nH]3)coc2c(CN2CCCCC2)c1O | – | – | – | – | – | 27
COc1cc(/C=N/n2cnn(Cc3ccccc3Cl)c2=S)cc(OC)c1OC | · | – | – | – | – | –
